Results filed as inconclusive are left out. Activity calls are given as the source filed them. Calls follow the shape of the dose curve; as a rule, active = well fitted activation curve with a large enough effect in the main read-out, with a control signal flat (not every such curve was filed as active); inconclusive = small, poorly fitted or top-dose-only effect, or effect the other way, or a change in a side signal; inactive = flat fitted curve, though single readings scatter.

Consider 25 compounds from PubChem BioAssay (NCATS).

3',5'-cyclic-AMP phosphodiesterase 4B (Homo sapiens), sequence (Q07343 whole entry, looked up): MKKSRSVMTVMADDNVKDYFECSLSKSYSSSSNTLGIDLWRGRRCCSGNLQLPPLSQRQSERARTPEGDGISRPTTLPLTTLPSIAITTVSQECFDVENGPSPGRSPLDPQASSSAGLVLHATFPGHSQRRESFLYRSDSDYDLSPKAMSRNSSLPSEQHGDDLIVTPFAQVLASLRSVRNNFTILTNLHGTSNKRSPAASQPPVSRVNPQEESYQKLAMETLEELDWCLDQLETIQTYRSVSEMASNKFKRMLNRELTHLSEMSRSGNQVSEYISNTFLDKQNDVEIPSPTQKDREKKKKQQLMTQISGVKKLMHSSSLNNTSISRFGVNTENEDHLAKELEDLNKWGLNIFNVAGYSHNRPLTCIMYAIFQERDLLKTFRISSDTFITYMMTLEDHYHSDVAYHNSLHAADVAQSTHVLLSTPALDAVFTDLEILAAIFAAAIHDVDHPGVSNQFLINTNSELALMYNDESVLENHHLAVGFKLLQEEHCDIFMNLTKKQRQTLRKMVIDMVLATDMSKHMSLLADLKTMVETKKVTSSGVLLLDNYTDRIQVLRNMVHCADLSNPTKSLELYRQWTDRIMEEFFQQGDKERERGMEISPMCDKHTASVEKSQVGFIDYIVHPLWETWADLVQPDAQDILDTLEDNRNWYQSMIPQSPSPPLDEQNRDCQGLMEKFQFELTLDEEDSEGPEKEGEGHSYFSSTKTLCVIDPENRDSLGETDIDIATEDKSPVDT

The target of the test is 3',5'-cyclic-AMP phosphodiesterase 4B (Homo sapiens) (UniProt Q07343). Kind of test: qHTS Assay for Inhibitors of PDE-IV (AID 607). Conditions: HEK293 ACTOne CNG channel cells, membrane potential fluorescence; series mostly up to 22.9 µM. The gist of the method:
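The readout is membrane depolarisation from a cAMP-sensing CNG channel, detected with a potential dye at ex 535/em 590. Cells were HEK293-derived (endogenous PDE-IV) at 1000 cells/well, titrated up to 22.9 uM final.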
Background: qHTS replaces the single test concentration by a dilution series.
In the case of `CN=C(N)NCCC[C@H](N)C(=O)O`, the outcome was inactive.

`O=C1C(CCS(=O)c2ccccc2)C(=O)N(c2ccccc2)N1c1ccccc1` (stereo not given): the outcome was inactive.

For the compound `CCN(CC)CCNC(=O)COc1ccc(OC)cc1`, the compound was classed as inactive.

Take `NC(N)=NCc1cccc(I)c1`: the compound was classed as inactive.

Turning to `CN1CCC[C@@H]1CCO[C@](C)(c1ccccc1)c1ccc(Cl)cc1`, the result was inactive.

For `COc1cc(NS(=O)(=O)c2ccc(N)cc2)ncn1`, the call was inactive.

For the compound `Cl/C(=C\n1cncn1)c1ccc(Cl)cc1Cl`, the compound was called inactive.

Turning to `CCCCNc1ccc(C(=O)OCCOCCOCCOCCOCCOCCOCCOCCOCCOC)cc1`, the compound was classed as inactive.

As to `CC[C@H](c1ccc(O)cc1)[C@@H](CC)c1ccc(O)cc1`, the compound was classed as inactive.

With `Nc1ccc(S(=O)(=O)Nc2cnc3ccccc3n2)cc1`, the compound was called inactive.

As to `Nc1ccc(C(=O)NCC(=O)O)cc1`, the result was inactive.

Regarding `O=C1C(=O)c2ccccc2C(O)=C1C1CCC(c2ccc(Cl)cc2)CC1` (stereo not given), the call was inactive.

Regarding `c1ccc(CC2=NCCN2)cc1`, the call was inactive.

`CCOC(=O)c1ccc(N)cc1`: the compound was called inactive.

Take `CCN(CC)CCNC(=O)c1cc(Br)c(N)cc1OC`: the call was inactive.

`O=C(O)CCC(=O)Nc1ccc(S(=O)(=O)Nc2nccs2)cc1`: the compound was classed as inactive.

Consider `Cc1cc(-c2ccccc2)nnc1NCCN1CCOCC1`, for which the outcome was inactive.

Turning to `CC(C)(C)NC[C@H](O)COc1nsnc1N1CCOCC1`, the result was inactive.

Consider `COc1cc(C)nc(-n2nc(C)cc2OC)n1`, for which the result was inactive.

On to `CCc1oc2ccccc2c1C(=O)c1cc(Br)c(O)c(Br)c1`, for which the call was inactive.

On to `O=C(O)CCc1nc2ccccc2[nH]1`, for which the result was inactive.

On to `CCCc1ncc(C[n+]2ccccc2C)c(N)n1`, for which the outcome was inactive.

As to `CCN(CC)CCNc1ccc(CO)c2sc3ccccc3c(=O)c12`, the compound was called inactive.

For `N=C(N)N1CCc2ccccc2C1`, the compound was called inactive.

Consider `CNCCc1ccccn1`, for which the call was inactive.
